About 7,900 targets were measured; listed, in parts, are those with a hit and a random draw of the rest. About 0.6% of all pairs of compound and target were hits.

Chain of UniProt Q9NYB0 (Q9NYB0 whole entry, looked up): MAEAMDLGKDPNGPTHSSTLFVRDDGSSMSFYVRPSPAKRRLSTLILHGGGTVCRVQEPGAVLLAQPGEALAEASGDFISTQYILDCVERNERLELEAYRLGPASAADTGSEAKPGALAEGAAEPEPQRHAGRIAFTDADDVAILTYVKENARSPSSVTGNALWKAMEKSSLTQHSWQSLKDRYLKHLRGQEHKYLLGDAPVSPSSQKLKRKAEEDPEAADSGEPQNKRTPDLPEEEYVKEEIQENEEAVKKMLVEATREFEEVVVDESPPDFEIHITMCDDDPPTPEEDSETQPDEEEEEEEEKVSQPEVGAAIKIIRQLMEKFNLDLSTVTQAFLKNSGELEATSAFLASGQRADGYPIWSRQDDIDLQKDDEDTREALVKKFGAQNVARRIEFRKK
Chain of UniProt P51571 (P51571 whole entry, looked up): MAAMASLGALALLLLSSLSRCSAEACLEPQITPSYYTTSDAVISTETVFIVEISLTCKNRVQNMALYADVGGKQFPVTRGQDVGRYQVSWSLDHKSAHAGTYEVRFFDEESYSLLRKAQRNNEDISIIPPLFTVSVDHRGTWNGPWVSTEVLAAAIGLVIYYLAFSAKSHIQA
Chain of UniProt Q9UDY2 (Q9UDY2 whole entry, looked up): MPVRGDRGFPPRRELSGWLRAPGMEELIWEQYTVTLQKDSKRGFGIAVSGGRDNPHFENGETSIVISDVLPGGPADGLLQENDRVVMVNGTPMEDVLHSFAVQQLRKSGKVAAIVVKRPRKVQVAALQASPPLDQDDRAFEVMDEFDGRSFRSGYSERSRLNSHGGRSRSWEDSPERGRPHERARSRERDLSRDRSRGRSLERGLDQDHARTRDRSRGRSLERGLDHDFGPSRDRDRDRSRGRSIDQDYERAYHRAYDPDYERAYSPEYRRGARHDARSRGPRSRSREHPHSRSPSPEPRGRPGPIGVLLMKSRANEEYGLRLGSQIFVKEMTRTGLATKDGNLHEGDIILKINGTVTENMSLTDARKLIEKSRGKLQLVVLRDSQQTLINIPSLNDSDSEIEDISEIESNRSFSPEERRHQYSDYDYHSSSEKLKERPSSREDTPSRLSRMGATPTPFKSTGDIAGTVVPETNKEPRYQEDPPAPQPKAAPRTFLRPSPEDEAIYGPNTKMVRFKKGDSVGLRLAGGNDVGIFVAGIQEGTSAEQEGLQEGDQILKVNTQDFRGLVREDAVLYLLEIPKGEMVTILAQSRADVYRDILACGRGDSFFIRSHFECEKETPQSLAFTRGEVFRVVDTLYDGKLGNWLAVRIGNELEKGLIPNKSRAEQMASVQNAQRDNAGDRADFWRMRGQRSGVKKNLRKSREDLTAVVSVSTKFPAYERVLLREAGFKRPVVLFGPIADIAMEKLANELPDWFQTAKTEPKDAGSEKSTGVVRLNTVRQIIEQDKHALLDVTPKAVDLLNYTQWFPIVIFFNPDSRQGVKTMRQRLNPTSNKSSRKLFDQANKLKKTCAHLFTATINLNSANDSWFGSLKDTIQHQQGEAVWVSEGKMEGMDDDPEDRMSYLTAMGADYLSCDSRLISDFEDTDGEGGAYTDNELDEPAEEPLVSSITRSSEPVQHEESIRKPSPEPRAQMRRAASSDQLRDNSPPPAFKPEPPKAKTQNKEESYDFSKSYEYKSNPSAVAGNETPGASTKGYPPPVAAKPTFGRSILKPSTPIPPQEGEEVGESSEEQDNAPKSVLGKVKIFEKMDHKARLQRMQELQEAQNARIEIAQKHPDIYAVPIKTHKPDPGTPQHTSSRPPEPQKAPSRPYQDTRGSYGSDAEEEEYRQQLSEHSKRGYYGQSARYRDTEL
Chain of UniProt Q9UMY4 (Q9UMY4 whole entry, looked up): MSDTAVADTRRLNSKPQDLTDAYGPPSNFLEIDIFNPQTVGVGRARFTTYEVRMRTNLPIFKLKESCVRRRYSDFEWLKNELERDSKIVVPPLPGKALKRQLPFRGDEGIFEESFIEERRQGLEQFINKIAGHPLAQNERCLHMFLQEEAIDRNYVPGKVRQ
Chain of UniProt Q8WXA9 (Q8WXA9 whole entry, looked up): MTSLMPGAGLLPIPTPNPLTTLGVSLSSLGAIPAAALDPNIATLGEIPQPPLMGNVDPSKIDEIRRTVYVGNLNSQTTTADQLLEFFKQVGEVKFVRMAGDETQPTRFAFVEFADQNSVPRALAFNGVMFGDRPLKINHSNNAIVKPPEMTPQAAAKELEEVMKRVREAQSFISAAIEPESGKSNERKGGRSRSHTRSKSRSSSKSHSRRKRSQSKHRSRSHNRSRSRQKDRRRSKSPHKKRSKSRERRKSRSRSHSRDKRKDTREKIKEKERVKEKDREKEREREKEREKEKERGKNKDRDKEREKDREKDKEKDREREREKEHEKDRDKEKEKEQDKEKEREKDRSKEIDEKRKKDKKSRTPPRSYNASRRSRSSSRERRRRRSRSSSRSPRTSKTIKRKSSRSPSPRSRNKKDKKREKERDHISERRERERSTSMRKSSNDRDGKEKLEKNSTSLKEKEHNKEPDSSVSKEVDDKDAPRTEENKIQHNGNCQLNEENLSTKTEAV
Chain of UniProt Q15796 (Q15796 whole entry, looked up): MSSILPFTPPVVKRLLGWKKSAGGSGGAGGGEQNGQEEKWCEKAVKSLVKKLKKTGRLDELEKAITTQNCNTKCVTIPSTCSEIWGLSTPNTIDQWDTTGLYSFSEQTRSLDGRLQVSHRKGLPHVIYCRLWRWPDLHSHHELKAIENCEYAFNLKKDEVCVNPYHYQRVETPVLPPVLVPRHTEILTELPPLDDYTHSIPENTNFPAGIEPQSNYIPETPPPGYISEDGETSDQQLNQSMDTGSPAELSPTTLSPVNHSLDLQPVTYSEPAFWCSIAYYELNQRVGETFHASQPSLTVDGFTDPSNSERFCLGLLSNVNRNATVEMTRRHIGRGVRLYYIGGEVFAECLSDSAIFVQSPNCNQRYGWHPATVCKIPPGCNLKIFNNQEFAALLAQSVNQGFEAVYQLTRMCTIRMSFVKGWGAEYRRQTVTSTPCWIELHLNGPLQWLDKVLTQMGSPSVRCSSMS
Chain of UniProt Q9NUY8 (Q9NUY8 whole entry, looked up): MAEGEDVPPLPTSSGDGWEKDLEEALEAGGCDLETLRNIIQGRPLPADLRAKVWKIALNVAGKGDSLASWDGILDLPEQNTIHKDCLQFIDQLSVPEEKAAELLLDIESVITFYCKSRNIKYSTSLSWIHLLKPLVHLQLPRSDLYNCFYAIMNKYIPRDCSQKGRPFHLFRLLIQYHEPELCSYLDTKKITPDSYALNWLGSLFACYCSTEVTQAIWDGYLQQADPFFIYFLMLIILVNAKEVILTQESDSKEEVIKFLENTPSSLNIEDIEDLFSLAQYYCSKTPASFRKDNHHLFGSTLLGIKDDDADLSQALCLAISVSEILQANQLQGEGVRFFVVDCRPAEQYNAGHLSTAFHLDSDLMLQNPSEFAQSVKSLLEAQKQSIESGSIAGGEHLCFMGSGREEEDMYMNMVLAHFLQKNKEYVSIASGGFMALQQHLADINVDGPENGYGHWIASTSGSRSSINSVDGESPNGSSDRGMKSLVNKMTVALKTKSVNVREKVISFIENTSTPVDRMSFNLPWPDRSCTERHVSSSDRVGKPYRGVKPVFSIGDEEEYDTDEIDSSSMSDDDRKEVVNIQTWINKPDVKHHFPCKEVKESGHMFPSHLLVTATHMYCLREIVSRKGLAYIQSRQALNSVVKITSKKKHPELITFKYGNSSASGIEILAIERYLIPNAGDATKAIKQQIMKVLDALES
Chain of UniProt P02786 (P02786 whole entry, looked up): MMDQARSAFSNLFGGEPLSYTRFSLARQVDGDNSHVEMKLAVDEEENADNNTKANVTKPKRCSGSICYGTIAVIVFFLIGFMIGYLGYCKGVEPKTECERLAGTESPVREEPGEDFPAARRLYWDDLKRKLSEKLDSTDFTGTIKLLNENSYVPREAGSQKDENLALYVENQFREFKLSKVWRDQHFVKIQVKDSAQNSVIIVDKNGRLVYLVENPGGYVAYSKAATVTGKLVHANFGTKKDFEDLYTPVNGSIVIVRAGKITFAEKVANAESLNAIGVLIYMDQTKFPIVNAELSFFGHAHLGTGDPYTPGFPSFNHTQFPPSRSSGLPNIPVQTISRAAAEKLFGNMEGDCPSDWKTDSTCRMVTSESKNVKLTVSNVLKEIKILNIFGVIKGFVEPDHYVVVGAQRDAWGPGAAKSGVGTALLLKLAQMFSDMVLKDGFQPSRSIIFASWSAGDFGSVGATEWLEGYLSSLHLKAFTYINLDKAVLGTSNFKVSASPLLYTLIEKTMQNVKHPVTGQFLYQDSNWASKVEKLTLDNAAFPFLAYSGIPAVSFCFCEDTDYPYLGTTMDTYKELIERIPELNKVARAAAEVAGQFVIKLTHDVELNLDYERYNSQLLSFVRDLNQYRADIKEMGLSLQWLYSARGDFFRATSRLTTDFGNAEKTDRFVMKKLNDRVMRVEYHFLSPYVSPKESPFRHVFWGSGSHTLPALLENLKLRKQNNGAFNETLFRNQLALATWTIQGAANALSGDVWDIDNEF
Chain of UniProt Q969X1 (Q969X1 whole entry, looked up): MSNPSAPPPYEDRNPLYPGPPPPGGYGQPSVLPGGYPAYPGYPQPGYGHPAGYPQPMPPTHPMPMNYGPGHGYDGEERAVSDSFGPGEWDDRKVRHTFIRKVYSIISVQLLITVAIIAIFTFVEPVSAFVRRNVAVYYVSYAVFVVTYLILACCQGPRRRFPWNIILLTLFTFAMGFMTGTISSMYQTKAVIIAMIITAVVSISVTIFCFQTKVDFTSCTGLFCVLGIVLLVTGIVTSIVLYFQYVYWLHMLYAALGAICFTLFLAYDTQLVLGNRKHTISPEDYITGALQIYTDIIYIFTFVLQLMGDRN
Chain of UniProt O95772 (O95772 whole entry, looked up): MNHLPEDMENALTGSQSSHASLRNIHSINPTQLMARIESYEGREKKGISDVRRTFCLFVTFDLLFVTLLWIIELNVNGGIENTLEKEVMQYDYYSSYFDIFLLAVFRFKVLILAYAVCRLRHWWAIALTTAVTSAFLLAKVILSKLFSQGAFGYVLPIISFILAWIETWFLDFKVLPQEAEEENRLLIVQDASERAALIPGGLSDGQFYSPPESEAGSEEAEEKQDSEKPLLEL

Compound in the experiment: C1=CC=C2C(=C1)C3=NNC4=CC=CC(=C43)C2=O
Briefly: log2 fold change, soluble protein after heating vs DMSO (PISA); higher = thermal stabilisation; K562 cells, 10 uM, 30 min; active = over 0.2 and 3.5 SD of the protein, either way, in both replicates (recomputed). The procedure, abridged:
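Soluble protein was quantified by TMTpro 16plex LC-MS/MS after channel sums were equalised. It was obtained as the supernatant after 21,000xg for 90 min from pooled aliquots of K562 cells (2×10^6 cells/mL, 10 μM compound, 30 min) heated for 3 min across 48°C-58°C and extracted in PBS with 0.5% NP-40 at 4°C. Thermal stability values are relative to control samples and come from duplicates. They are given as log2 fold changes.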
STAT3 (UniProt P40763): the log2 fold change is -0.001 (inactive).

SNX3 (UniProt O60493): the log2 fold change was -0.136 (inactive).

With SLC25A42 (UniProt Q86VD7), the log2 fold change is -0.137 (inactive).

Consider STRN (UniProt O43815), for which the log2 fold change is 0.025 (inactive).

As to SNX11 (UniProt Q9Y5W9), the log2 fold change is -0.042 (inactive).

Consider STARD3NL (UniProt O95772), for which the log2 fold change was 0.103 (inactive).

As to SNX12 isoform 1 (UniProt Q9UMY4), the log2 fold change is -0.064 (inactive).

For SRC isoform 2 (UniProt P12931), the log2 fold change is -0.049 (inactive).

SLIRP (UniProt Q9GZT3): the log2 fold change is -0.187 (inactive).

With SPG11 (UniProt Q96JI7), the log2 fold change is -0.073 (inactive).

As to TMBIM1 (UniProt Q969X1), the log2 fold change was -0.069 (inactive).

In the case of TJP2 isoform 7 (UniProt Q9UDY2), the log2 fold change was -0.006 (inactive).

On to SMAD2 (UniProt Q15796), for which the log2 fold change is -0.045 (inactive).

On to TERF2IP (UniProt Q9NYB0), for which the log2 fold change is -0.074 (inactive).

Consider STK25 (UniProt O00506), for which the log2 fold change was -0.007 (inactive).

Regarding STARD7 (UniProt Q9NQZ5), the log2 fold change is 0.067 (inactive).

Consider TCERG1 (UniProt O14776), for which the log2 fold change is 0.027 (inactive).

SREK1 isoform 2 (UniProt Q8WXA9): the log2 fold change is -0.096 (inactive).

For the target TBC1D23 (UniProt Q9NUY8), the log2 fold change is -0.054 (inactive).

On to TGFBI (UniProt Q15582), for which the log2 fold change is -0.133 (inactive).

Regarding TFRC (UniProt P02786), the log2 fold change is -0.011 (inactive).

As for SSR4 (UniProt P51571), the log2 fold change is -0.002 (inactive).

Values taken from the supplement of paper PMC10849652.
